Assay results as given in the supplement of paper PMC11417369.
± gives the standard deviation of the averaged measurements. Whole data set: some 25,000 sequences, median “ln(normalized median fluorescence intensity)” near 8.9, cut for the highest 2% near 10. The sample as a whole holds a higher share of the highest values than the screen did.

The sequences below were run on PfAP2-LT AP2 domain (GST-tagged) (assay: gcPBM binding intensity (ln(normalized median fluorescence intensity)); higher = stronger DNA binding).
In short: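 Alexa488 anti-GST antibody, scanned at 488 nm, detected GST-tagged P. falciparum DNA-binding domains that had been expressed in E. coli and incubated for 1 h on an Agilent 4 × 180k array. The array carried primer-extended double-stranded 36-bp intergenic genomic probes and negative controls. Binding intensity is the highest Masliner-normalised natural-log median intensity across replicate spots of either orientation of each probe.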

Sequence	gcPBM binding intensity (ln)
AAGGATATAACATACACACACACACCCATATATATA [CACACA_site4142]	10.08 ± 0.099
TAAACAGACATATAAACACACATATAAACAGACATA [CACACA_site7214]	9.31 ± 0.41
CCAACATGCAGACGCACACACAAAAAAAGCATGCAT [CACACA_site74]	9.54 ± 0.4
ATTATACACGCGCGCACACACAACAAAAAAAAAAAA [CACACA_site7630]	9.43 ± 0.48
GTTTTTTTTTTTTTGGTGCGTCATTTTCAAAAGAAG [GTGCAC_site9745]	8.57 ± 0.41
AAAAAGAAAAAAAAATGTACATAAAGTCTAATGATA [XGTACX_site4781]	8.78 ± 0.49
TATTAAACGAAACACACACACACACCCATATATAAA [CACACA_site759]	10.23 ± 0.099
ATTCATATGAAACACACACACACACCCATAAAAAAA [CACACA_site3246]	10.2 ± 0.2
GAATACATAATAACATGTACACACATTCTTCTATAA [XGTACX_site8725]	9.01 ± 0.36
ATAAAAAAAAGAAAAACACACACATATATATATATA [CACACA_site8243]	9.77 ± 0.27
TATAATCATATACACGCATGTATAAAATTTAATACT [TGCATGCA_site700]	8.96 ± 0.35
TACACATACACATACACACGCATAGAAACATACGAA [CACACA_site2137]	9.48 ± 0.33
AAAAAAAAAAAACACACACACACACCGATACATACA [CACACA_site8849]	10.4 ± 0.085
CAATCAAATGGACACACACACACCTAAACATAAAAG [CACACA_site5524]	10 ± 0.3
CATATAATTATATATCGTACATATTAATATAATTAC [XGTACX_site401]	8.68 ± 0.38
TATATGTAAATGGACACACACATATATATATATATA [CACACA_site3659]	10 ± 0.13
TATAATAAATCAAATGCACACACACTAATAAAAAAA [CACACA_site7937]	9.63 ± 0.35
CAATTAAACAATTAAACATGCAAAATGATATAATAA [TGCATGCA_site240]	8.87 ± 0.49
TACAGACATACATACACACATACATATATATATATA [CACACA_site1940]	9.82 ± 0.34
TATAATATTCTATATGCATGTACACCATTCTTTATT [TGCATGCA_site688]	9.15 ± 0.45
AATACACCCAGACACACACACAAAAAAAAAAAAAAA [CACACA_site513]	9.53 ± 0.61
ACACATATATATATATATATATATATATATATATAT [CACACA_negctrl_site1766]	9.935 ± 0.035
TACAAAATGGGGAACACACACATATATAAATAAATA [CACACA_site7751]	9.6 ± 0.63

Sequence	gcPBM binding intensity (ln)
GTTTGAATGGCGCACTGTACACATATATACATATAG [XGTACX_site8619]	9.13 ± 0.26
AAATAAAACAAACACACACACACATACACAAAAAAA [CACACA_site3849]	10.12 ± 0.035
GGTGATAATAAGCATACACACACACCCAAAAAAAAA [CACACA_site8137]	9.59 ± 0.35
ATATATATATATAATGCACACATTATAAATTATGTA [CACACA_site5802]	9.02 ± 0.31
CACTAAAAGAAACACACACACACACCCATATATATA [CACACA_site4151]	10.2 ± 0.23
AAAAAAAACACGCGCACACACACACCCACAGACACA [CACACA_site5253]	10.2 ± 0.14
AAAAAAATTAAACACACACACACATATATATATATA [CACACA_site4718]	10.1 ± 0.27
CACAAAAATAGACACACACACATATAAATAAATATA [CACACA_site6598]	9.7 ± 0.38
TTTTAAATATGCAGATGTACATTATAATGTTTTATT [XGTACX_site2079]	8.87 ± 0.47
AAAACAAACAGACACACACACATATTTATATTTATA [CACACA_site7681]	9.79 ± 0.4
AATGTACCCACACCCACACACAAACAAATATATATA [CACACA_site2751]	9.74 ± 0.29
CACACGCACGGACACACACACAAAAAAAAAAAGAAA [CACACA_site6378]	9.34 ± 0.58
GAAAAGCATAGATGCACACATATATATATATATATA [CACACA_site2169]	10.18 ± 0.014
AAAGATAATATATGCACACATATAAATATATAAATA [CACACA_site3477]	9.07 ± 0.43
AACACAGATAAATTAACACACACACCCATATATATA [CACACA_site9310]	9.85 ± 0.23
TCTTTGAATTTTTTAACACACACATGGGTGGATATA [CACACA_site8474]	9.04 ± 0.38
TACATACATACATACACACACATATAGATTTATATA [CACACA_site6999]	9.48 ± 0.28
TTTAAAACCTTACATACACACAAATATGTAAATATA [CACACA_site6464]	8.75 ± 0.42
TTTATTTTATCATTTGCACACGCACGCCCACATAAA [CACACA_site353]	9.39 ± 0.42
GTTCATAAATTAAACACACACACACCCCTGGATACC [CACACA_site3331]	10.13 ± 0.085
TAAATTAAAAAACACACACACAAAAAAAAAAAAAAA [CACACA_site2263]	9.41 ± 0.51
AATATATAGAAACACACACACAAAAAAAAAAAAAAA [CACACA_site1326]	9.27 ± 0.47
